Experimental findings from ChEMBL document CHEMBL4888484, “Replenishing the malaria drug discovery pipeline: Screening and hit evaluation of the MMV Hit Generation Library 1 (HGL1) against asexual blood stage Plasmodium falciparum ,using a nano luciferase reporter read-out” (2022) are described below.

Usually % Inhibition stands for the relative decrease from the control value, in per cent.

Among all 4,800 compounds or so, about 420 (8.8%) showed an effect of 50% or more. Shown is part of a subset that was picked to be rich in strong results.

The assay concerns Plasmodium falciparum. The experiment in a line: Confirmatory screen in NF54 nanoGlo assay, in single point, at 2uM, 72h. Format: functional, Erythrocyte. The conditions noted are these: timepoint 72 hour.
Consider `c1ccc(-c2c[nH]c([C@H]3CCCN(c4ncnc5[nH]ncc45)C3)n2)cc1`, for which the “% Inhibition” value is on record as -4%.

Consider `CCC1Cn2c(C(=O)NC(C)Cc3ccco3)cc3cccc(c32)O1` (stereo not drawn), for which the “% Inhibition” value is -8%.

`O=S1(=O)NCCCCN1Cc1ccccc1`: the “% Inhibition” value stood at -6%.

As to `O=C(N[C@H]1C[C@@H]2C[C@H]1CN2C(=O)c1cccc(C(F)(F)F)c1)c1ccccc1`, the “% Inhibition” value was 3%.

Consider `Cc1cc(-c2ccco2)cc(Cl)c1N`, for which the “% Inhibition” value is -1%.

For `CCc1nnc(NC(=O)C2CC2c2ccccc2)s1` (stereo not drawn), the “% Inhibition” value is -3%.

As for `O=S(=O)(c1ccc(Cl)cc1)N1CCN(C2CCCC2)CC1`, the “% Inhibition” value was determined as 2%.

For the compound `COc1cccc(-c2nn(-c3nc(-c4ccccc4)cc(C(F)(F)F)n3)c(-c3cccc(OC)c3)c2Cl)c1`, the “% Inhibition” value is recorded as 54%.

As to `COc1ccc(N2CCN(C(=O)c3ccc(F)cc3)[C@@H](C)C2=O)cc1`, the “% Inhibition” value is 5%.

In the case of `C[C@@]1(C(=O)NCc2ccccc2)Cn2nc(-c3ccccc3)cc2C(=O)N1c1ccc2c(c1)OCCO2`, the “% Inhibition” value is reported as 58%.

Consider `CC1CC(C)CC2(C1)NC(=O)N(CCC1OCCO1)C2=O` (stereo not drawn), for which the “% Inhibition” value is -1%.

With `COc1cccc(-c2cc(C(=O)N3CCCN(C(=O)c4cc(-c5cccc(OC)c5)nc5ccccc45)CC3)c3ccccc3n2)c1`, the “% Inhibition” value was determined as -1%.

Regarding `CC(C)(NCCc1c[nH]c2ccccc12)c1nnnn1Cc1cccnc1`, the “% Inhibition” value amounted to 3%.

In the case of `O=C(NCCCN1CCOCC1)c1ccc(-c2cnc(NC3CCCCC3)nc2)cc1`, the “% Inhibition” value is -8%.

For `O=c1[nH]c2ccccc2c(NCc2ccccc2)c1N1CCN(c2ccccc2)CC1`, the “% Inhibition” value was 5%.

As to `Cc1nn(C)cc1-c1cc(C(F)(F)F)nc(N2CCOCC2)n1`, the “% Inhibition” value came out at -5%.

As to `Cn1nc(N)c2cc(C(F)(F)F)ccc21`, the “% Inhibition” value was found to be -2%.

On to `CC1CCN(C(=O)Cc2csc(NC(=O)c3cccc(O)c3)n2)CC(C)C1` (stereo not drawn), for which the “% Inhibition” value was -10%.

Consider `CCOC(=O)c1cn(CC)c2cc(NC3CCCCC3)c(F)cc2c1=O`, for which the “% Inhibition” value came out at 78%.

For `COc1ccc2nc(O)c(C(=O)Nc3ccc4c(c3F)CCNC4)cc2c1`, the “% Inhibition” value is listed as 99%.

For `COCCCn1c(=O)c2ccccc2n(CC(=O)N2CCc3ccccc32)c1=O`, the “% Inhibition” value was -8%.

As to `COc1ccc(CNc2nc(-c3nnc(-c4ccccc4)o3)nc3ccccc23)cc1`, the “% Inhibition” value is 55%.

`Cn1c(-c2ccc(Br)cc2)cn2cc(-c3ccc(Cl)cc3)nc12`: the “% Inhibition” value is -5%.

As for `O=C(NC1CCN(Cc2ccccc2)CC1)c1cncc(O)c1`, the “% Inhibition” value came out at -10%.

For `Cc1nn(C)c(C)c1OCc1nnc(C2CCC2)n1C`, the “% Inhibition” value came to -14%.

As to `C[C@H]1CNCCN1C(=O)c1coc2ccccc12`, the “% Inhibition” value is recorded as -4%.

On to `CCc1ccc(-c2cc3n(n2)C[C@@](C)(C(=O)NC2CCCCC2)N(c2cc(C)cc(C)c2)C3=O)cc1`, for which the “% Inhibition” value came out at 74%.

Consider `CC1CC(C(=O)Nc2[nH]c(=O)ncc2F)CC(C)(C)C1` (stereo not drawn), for which the “% Inhibition” value came to 92%.

Turning to `CCCCN(CC)CCNC(=O)C1CCN(C2=NS(=O)(=O)C(c3ccc(OC)cc3)=C2C)CC1`, the “% Inhibition” value is 32%.

As for `O=C1N[C@H]2C[C@@H](C(=O)NC[C@H]3O[C@H](CCOc4cc(-c5ccccc5)ccc41)CC[C@@H]3O)N(Cc1ccc(Cl)c(F)c1)C2`, the “% Inhibition” value was -1%.

As for `COc1cccc(-c2cc3c(N4CC=C(c5ccccc5)CC4)nccn3n2)c1`, the “% Inhibition” value was found to be -2%.

With `Cc1cc2c(OC[C@@H](O)CN3CCOCC3)cccc2[nH]1`, the “% Inhibition” value was determined as -13%.

Consider `C[C@H](Oc1ccccc1)C(=O)N1CCC(c2nc(-c3ccc4c(c3)OCO4)no2)CC1`, for which the “% Inhibition” value amounted to 6%.

With `COc1ccc(CCNC(=O)c2c(C)noc2-c2ccncc2)cc1OC`, the “% Inhibition” value was 1%.

Consider `CC(C)OC(=O)N1C(=O)c2ccccc2NC1(C(F)(F)F)C(F)(F)F`, for which the “% Inhibition” value is given as -22%.

In the case of `O=C(NCCc1nnc[nH]1)C1(Cc2ccccc2)CC2CCC1C2` (stereo not drawn), the “% Inhibition” value is reported as -9%.

`Cc1cc(N2CC(OCc3ccccc3)C2)nc(Nc2cccc(O)c2)n1`: the “% Inhibition” value turned out to be 96%.

As to `O=C(NC1=NN2C(=NC(c3ccc(Cl)cc3)=C[C@H]2c2ccc(F)cc2)N1)c1ccc(Cl)cc1`, the “% Inhibition” value was 32%.

On to `CCOc1cc(C)ccc1S(=O)(=O)NC(C)C`, for which the “% Inhibition” value was -3%.

Regarding `Cc1ccc(S(=O)(=O)c2c(NS(=O)(=O)c3ccc(F)cc3)n(CCc3ccccc3)c3nc4ccccc4nc23)cc1`, the “% Inhibition” value is 100%.

`COc1cc(OC)c(OC)cc1CNC(C)C`: the “% Inhibition” value was -2%.

Consider `Cc1cc(CN2C(=O)NC3(CCCCC3)C2=O)no1`, for which the “% Inhibition” value is -4%.

For the compound `Cc1cc(-c2csc(CN3C(=O)CNC3=O)n2)cc(C)c1F`, the “% Inhibition” value was -4%.

`COCc1c(Br)c(C)nc(O)c1C#N`: the “% Inhibition” value is recorded as -8%.

Consider `Fc1ccc(Nc2nc3c(s2)CCCC3)cc1`, for which the “% Inhibition” value was -17%.

As to `Cc1ccc(S(=O)(=O)N2CC[C@H](CC(=O)NCc3ccccc3)C2)cc1C`, the “% Inhibition” value was -16%.

On to `Cc1nn(-c2ccccn2)c(O)c1C(c1ccccc1)c1c(C)nn(-c2ccccn2)c1O`, for which the “% Inhibition” value was 90%.

Consider `Cc1ccccc1Nc1c(-c2c[nH]c3ccccc23)nc2ncccn12`, for which the “% Inhibition” value amounted to 1%.

As for `O=C(CNC1=NC(=O)C(c2ccccc2)(c2ccccc2)N1)NCc1ccc(F)cc1`, the “% Inhibition” value is given as -1%.

On to `O=C(CC(O)c1cccc(F)c1)NCCC1CCCCO1` (stereo not drawn), for which the “% Inhibition” value was -1%.

In the case of `COc1ccc(NC(=O)[C@@H](C)C2CCOCC2)cc1`, the “% Inhibition” value was -6%.

Consider `CCC[C@H]1C(=O)NCCN1C(=O)c1cnn(CC2CCOCC2)c1C`, for which the “% Inhibition” value was 8%.

On to `COC1CCCC1NC(=O)Nc1ncc(Br)cc1C` (stereo not drawn), for which the “% Inhibition” value is 74%.

`CCN(CC)CCn1c2ccccc2n2cc(-c3ccc(Br)cc3)nc12`: the “% Inhibition” value is listed as 59%.

Consider `Cc1cc(-c2ccccc2)cc(-c2ccccc2)c1-c1cc(-c2ccccc2)cc(-c2ccccc2)n1`, for which the “% Inhibition” value is listed as -10%.

As for `CN(Cc1nccn1C)C(=O)c1cc2ccccc2[nH]1`, the “% Inhibition” value is given as 5%.

As to `N[C@H]1COc2ccc(Br)cc2C1=O`, the “% Inhibition” value turned out to be -3%.

For `COc1ccc(Cn2nc(C)n(-c3cccc(F)c3)c2=O)cc1`, the “% Inhibition” value is reported as -1%.

For the compound `Cc1cc(CN(C)c2cc(C3CC3)nc(N(C)Cc3cc(C)on3)n2)no1`, the “% Inhibition” value is -13%.

In the case of `COc1ccc(-c2cc3n(n2)C[C@@](C)(C(=O)NCc2ccccc2OC)N(c2cccc(OC)c2)C3=O)cc1`, the “% Inhibition” value is given as 49%.

As to `O=C1CC(c2cccc(Br)c2)N(S(=O)Oc2ccccc2)c2ccccc21` (stereo not drawn), the “% Inhibition” value is reported as 4%.

As to `O=C(COc1ccc(Cl)cc1)N1CC(n2cnnc2C2CC2)C1`, the “% Inhibition” value is on record as -7%.

Take `COc1ccc(-c2cc(C(=O)NC3CCN(C(C)C)CC3)c3ccccc3n2)cc1OC`: the “% Inhibition” value stood at -7%.

On to `COc1cc(C(c2c(C)n(C)n(-c3ccccc3)c2=O)c2c(C)n(C)n(-c3ccccc3)c2=O)c(Br)c(Br)c1OCc1ccccc1`, for which the “% Inhibition” value was 7%.

`c1cc(-c2noc(C3CC3)n2)nc(N2CCNCC2)n1`: the “% Inhibition” value was -12%.

Regarding `Cc1ccc(NC(=O)c2cc3nccc(-c4ccc(F)cc4)n3n2)nc1`, the “% Inhibition” value was found to be -7%.

As for `COc1ccc([C@@H]2c3[nH]c4ccc(OC)cc4c3CCN2C(=O)NCc2ccc(F)cc2)cc1`, the “% Inhibition” value is 14%.

With `N#Cc1cccc(-c2n[nH]c3c2CN(c2ccc(-c4ccccc4)nn2)CC3)c1`, the “% Inhibition” value is 85%.

Regarding `COc1cccc(N2C(=O)N[C@H](C)C2=O)c1`, the “% Inhibition” value is listed as 8%.

`O=C1c2ccccc2[C@@H](Nc2ccc3c(c2)OCCO3)N1c1ccccn1`: the “% Inhibition” value is -17%.

As to `O=C(NC1CCN(Cc2ccccc2)CC1)c1cn[nH]c1-c1ccccc1`, the “% Inhibition” value is -3%.

As for `O=C(NCc1cccc(Br)c1)c1ccc(Cl)c(-n2cnc3cccnc32)c1`, the “% Inhibition” value is recorded as -1%.

In the case of `Nc1nc2c(s1)CN(CCc1ccccc1)CC2`, the “% Inhibition” value was found to be 38%.

Consider `CCN(CC)c1ccc(N2C(=O)c3c(Br)c(Br)c(Br)c(Br)c3C2=O)cc1`, for which the “% Inhibition” value came out at 5%.

In the case of `CC[C@H](C)[C@H](NC(=O)c1ccc(Br)c(F)c1)C(=O)O`, the “% Inhibition” value is -8%.

On to `c1ccc(N2CCN(CCN[C@H]3CCc4cc5c(cc43)CCC5)CC2)cc1`, for which the “% Inhibition” value is recorded as 8%.

Turning to `O=C(Nc1cccc2ccccc12)c1nn[nH]c1NS(=O)(=O)c1ccccc1`, the “% Inhibition” value is on record as -9%.

Turning to `O=C(Cc1c[nH]c2ccccc12)N[C@H]1CCS(=O)(=O)C1`, the “% Inhibition” value is listed as -4%.

Take `CCNC(=O)C1Cc2ccc(OC)cc2N2CCN(c3ccc(OC)cc3)CC12` (stereo not drawn): the “% Inhibition” value is on record as 2%.

For the compound `Cn1cc(CNC(=O)NCC2(Cc3ccccc3)CCC2)cn1`, the “% Inhibition” value is reported as -4%.

Regarding `O=C(Cc1cccs1)Nc1ncc(Cc2ccccc2)s1`, the “% Inhibition” value is reported as 4%.

As to `Cc1oc2ncn(CCN3CCCC3)c(=O)c2c1C(=O)Nc1ccc(C#N)cc1`, the “% Inhibition” value is given as 34%.

For `CC(C)(C)c1cc([C@H](c2ccc(Cl)cc2)N2CCCCC2)cc(C(C)(C)C)c1O`, the “% Inhibition” value is reported as 2%.

For `CCOC(=O)N(c1ccccc1)[C@H]1CC(=O)N(c2ccccc2)C1=O`, the “% Inhibition” value was 1%.

As for `FC(F)(F)c1cnc(N2CCOC3(CCOCC3)CC2)s1`, the “% Inhibition” value is listed as -2%.

Regarding `CCC(C)C(NC(=O)c1ccccc1NC(=O)c1ccco1)C(=O)N1CCCCCC1` (stereo not drawn), the “% Inhibition” value was -9%.

As for `Cn1c(-c2ccc(Br)cc2)c[n+](CC(=O)c2ccc(Br)cc2)c1N`, the “% Inhibition” value is given as -8%.

As to `COc1cccc(CNC(C)(C)C)c1OCC(=O)NC(C)(C)C`, the “% Inhibition” value was -5%.

Turning to `C=CCNC(=O)c1cc(Br)cc(Br)c1OC`, the “% Inhibition” value is listed as 6%.

With `Cc1c(C2=NO[C@H]3C(=O)N(c4ccc5ccccc5c4)C(=O)[C@@H]23)cnn1C`, the “% Inhibition” value is 0%.

As to `Fc1ccccc1N1CCN(C2CCN(Cc3c[nH]c4ccccc34)CC2)CC1`, the “% Inhibition” value is recorded as 4%.

Turning to `Cc1nn(C)c(C)c1S(=O)(=O)N1CCCN(c2ccc(F)c(F)c2)CC1`, the “% Inhibition” value was 3%.

With `Cc1cc(F)ccc1NC(=O)Cn1nc(C2CC2)c2c(C(F)F)cc(=O)[nH]c21`, the “% Inhibition” value is given as -4%.

For the compound `CC1CN(C(=O)Cn2nnc3ccccc3c2=O)CC1N(C)C` (stereo not drawn), the “% Inhibition” value is recorded as -4%.

Regarding `Cc1ccc(-n2nc(N3CCN(C(=O)Cc4ccc(F)cc4)CC3)ccc2=O)cc1`, the “% Inhibition” value is recorded as 4%.

With `Cc1ccnc2nc(C(=O)N(C)c3ccc(Cl)cn3)nn12`, the “% Inhibition” value is recorded as 16%.

As to `COc1ccc(C(=O)Cn2nc(C)cc2C)cc1`, the “% Inhibition” value stood at -4%.

Turning to `CCc1c(NC(=O)[C@@H](C)C2CC2)nnn1CCc1ccc(OC)cc1`, the “% Inhibition” value is on record as -1%.

On to `Cc1ccc(C)c(C(=O)CN2Cc3ccccc3C2=N)c1`, for which the “% Inhibition” value is listed as 0%.

For `COc1cccc(N2CCN(C3=NC(=O)[C@@H](C#N)C4(CCCC4)N3)CC2)c1`, the “% Inhibition” value was 2%.

Regarding `Cc1cccc(CN(C(=O)C2CCCC2)c2ccc(CC(=O)NCCN3CCOCC3)cc2)c1`, the “% Inhibition” value was found to be 9%.

Take `COc1ccc(Cl)cc1S(=O)(=O)N(C)[C@H]1CCc2n[nH]c(=O)n2CC1`: the “% Inhibition” value stood at -5%.

As to `O=S(=O)(c1ccc(Br)cc1)N1CCOC12CCCCC2`, the “% Inhibition” value worked out at -7%.
